Source: PubChem BioAssay (NCATS)
Records with an inconclusive call do not appear. Active and inactive are the calls of the source. Unless noted, calls follow the shape of the dose curve; as a rule, active = well fitted cell-killing curve with a large enough effect; inconclusive = small, poorly fitted or top-dose-only effect, or effect the other way; inactive = no such curve, though single readings can be large or run the other way.

Legend:
[1] = Quantitative High-Throughput drug screen in 47 multiple myeloma cell lines against the NCATS MIPE library collection: VP6_DJ cell viability assay (AID 1919867); also: nearly all actives have a fitted effect of over 40% in size; also: potency is read from the fitted curve at half-maximal effect
Method in brief: (§1)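 500 cells/well; MIPE 4.0 drugs pin-transferred; 48 h, 37C, 5% CO2. CellTiter-Glo, 5 min RT, luminescence. Controls: DMSO 100%, media 0%.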

[2] = Quantitative High-Throughput drug screen in 47 multiple myeloma cell lines against the NCATS MIPE library collection: UTMC2_PLB cell viability assay (AID 1919868); details: CellTiter-Glo ATP luminescence, 48 h; viability (% of DMSO control): at 45.8 µM (top of the series); also: nearly all actives have a fitted effect of over 55% in size; also: potency is read from the fitted curve at half-maximal effect
Method in brief: as §1

[3] = Quantitative High-Throughput drug screen in 47 multiple myeloma cell lines against the NCATS MIPE library collection: PE2_PLB cell viability assay (AID 1919869); also: nearly all actives have a fitted effect of over 35% in size; also: potency is read from the fitted curve at half-maximal effect
Method in brief: as §1

[4] = Quantitative High-Throughput drug screen in 47 multiple myeloma cell lines against the NCATS MIPE library collection: RPMI8226_ATCC cell viability assay (AID 1919871); also: nearly all actives have a fitted effect of over 30% in size; also: potency is read from the fitted curve at half-maximal effect
Method in brief: as §1

[5] = Quantitative High-Throughput drug screen in 47 multiple myeloma cell lines against the NCATS MIPE library collection: OPM2_DSMZ cell viability assay (AID 1919872); also: nearly all actives have a fitted effect of over 30% in size; also: potency is read from the fitted curve at half-maximal effect
Method in brief: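 Myeloma cell lines, 500 cells per well, exposed to MIPE 4.0 library compounds for 48 h at 37C, 5% CO2. Viability from ATP by CellTiter-Glo luminescence; normalised to DMSO (100%) and media-only (0%) wells.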

[6] = Quantitative High-Throughput drug screen in 47 multiple myeloma cell lines against the NCATS MIPE library collection: KMS11_JCRBsus cell viability assay (AID 1919873); also: nearly all actives have a fitted effect of over 50% in size; also: potency is read from the fitted curve at half-maximal effect
Method in brief: as §1

[7] = Quantitative High-Throughput drug screen in 47 multiple myeloma cell lines against the NCATS MIPE library collection: KMS28BM_JCRB cell viability assay (AID 1919874); also: nearly all actives have a fitted effect of over 35% in size; also: potency is read from the fitted curve at half-maximal effect
Method in brief: as §1

[8] = qHTS for identification of novel therapeutic agents for treatment of microphthalmiaassociated transcription factor (MiT) renal cell carcinoma (RCC) (AID 1963991); details: CellTiter-Glo, 48 h, stronger effect = lower value
Method in brief: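 Three TFE3-fusion RCC lines (UOK109, UOK124, UOK145), 500 cells/well in complete medium, were treated with MIPE 4.0 compounds for 48 hours at 37 C. Viability was by CellTiter-Glo luminescence, normalized to DMSO (100%) and empty wells (0%); curves fitted over 11 concentrations.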

[9] = Quantitative High-Throughput drug screen in 47 multiple myeloma cell lines against the NCATS MIPE library collection: PCM6_Riken cell viability assay (AID 1919870); also: nearly all actives have a fitted effect of over 30% in size; also: potency is read from the fitted curve at half-maximal effect
Method in brief: as §1

[10] = qHTS drug screen for cell cycle checkpoint inhibitors in PARPi-resistant BRCA-mutant ovarian cancer cell lines. (AID 1963452; calls by dose curve; also: potency is read from the fitted curve at half-maximal effect); details: PEO1/OlaR viability, CellTiter-Glo luminescence, 96 h; for Z-AUC: stronger effect = lower value
Method in brief: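 PEO1, PEO4 and PEO1/OlaR ovarian cancer cells, 600 per well, exposed 96 h at 37C to a dilution series. Viability read by CellTiter-Glo luminescence, normalized to DMSO and empty wells; activity summarized as Z-AUC.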

[11] = TFE3-RCC UOK109 viability, measured here: UOK109 Z-AUC
[12] = TFE3-RCC viability, measured here: UOK124 Z-AUC
[13] = TFE3-RCC viability, measured here: UOK145 Z-AUC
[14] = measured here: PEO1 parental Z-AUC

SMILES	Potency [1]	Potency [2]	Potency [3]	Potency [4]	Potency [5]	Potency [6]	Potency [7]	z-score [8, 11]	z-score [8, 12]	z-score [8, 13]	Potency [9]	Z-AUC [10]	Z-AUC [10, 14]	Z-AUC ([10]; measured here: PEO4 Z-AUC)	Potency [10]
Clc1ccc(-c2nc3sccn3c2C=NOCc2ccc(Cl)c(Cl)c2)cc1	inactive	inactive	inactive	inactive	inactive	inactive	inactive	0.77	0.598	0.227					
CC(C)C(C)C=CC(C)C1CCC2C3=CC=C4CC(O)CCC4(C)C3CCC21C (stereo not given)	inactive	inactive	inactive	inactive	inactive	inactive		0.762	0.655	1.94	inactive	1.48 (inactive)	1.13	1.32	
Cc1ccc(Nc2cc(-c3cccc(N4C(=O)c5ccccc5C4=O)c3)ncn2)cc1NS(C)(=O)=O	14.8 µM (active)	20.9 µM (active)	16.6 µM (active)	inactive	26.4 µM (active)	20.9 µM (active)					14.8 µM (active)	-0.648 (inactive)	-0.644	-0.365	
CCOC(=O)C1=C(N)Oc2ccc(Br)cc2C1C(C#N)C(=O)OCC (stereo not given)	16.6 µM (active)	18.7 µM (active)	20.9 µM (active)	26.4 µM (active)		23.5 µM (active)	20.9 µM (active)				16.6 µM (active)	1.64 (inactive)	1.22	1.22	
COc1ccc(-c2oc3c(CC=C(C)C)c(OC4O[C@H](CO)[C@@H](O)[C@H](O)[C@@H]4O)cc(O)c3c(=O)c2OC2O[C@@H](C)[C@H](O)[C@@H](O)[C@@H]2O)cc1 (stereo not given in full)	16.6 µM (active)		23.5 µM (active)	20.9 µM (active)	23.5 µM (active)	23.5 µM (active)	16.6 µM (active)				16.6 µM (active)				
CCC(CC)[C@H](NC(C)=O)[C@@H]1[C@H](O)[C@@H](C(=O)O)C[C@@H]1N=C(N)N	4.18 µM (active)		inactive	inactive	inactive	inactive		0.127	-0.172	-0.0122	inactive				
O=C(Nc1ccccc1-c1cn2c(CN3CCNCC3)csc2n1)c1cnc2ccccc2n1	9.35 µM (active)		8.33 µM (active)	20.9 µM (active)	23.5 µM (active)	8.33 µM (active)					10.5 µM (active)	0.244 (inactive)	0.118	-0.298	
Clc1ccc(CCC(Cn2ccnc2)Sc2c(Cl)cccc2Cl)cc1 (stereo not given)	26.4 µM (active)	18.7 µM (active)	20.9 µM (active)			20.9 µM (active)					18.7 µM (active)	1.27 (inactive)	0.807	0.874	
Cc1ccc(F)c(NC(=O)Nc2ccc(-c3cccc4[nH]nc(N)c34)cc2)c1	16.6 µM (active)	8.33 µM (active)				5.26 µM (active)	8.33 µM (active)				23.5 µM (active)				
N#CC(=C(N)Sc1ccccc1N)C(C#N)=C(N)Sc1ccccc1N	20.9 µM (active)	8.33 µM (active)	18.7 µM (active)	10.5 µM (active)	inactive	8.33 µM (active)									
O=C1C(Cl)=C(NCCN2CCOCC2)C(=O)c2ncccc21	7.43 µM (active)	8.33 µM (active)	2.35 µM (active)	9.35 µM (active)	7.43 µM (active)	1.87 µM (active)	3.32 µM (active)				8.33 µM (active)	-1.13 (inactive)	-1.16	-1.1	
CC=C(C)C(=O)O[C@H]1C(C)=C[C@]23C(=O)[C@@H](C=C(CO)[C@@H](O)[C@]12O)[C@H]1[C@@H](C[C@H]3C)C1(C)C	26.4 µM (active)														
O=C(O)c1cc(O)c2c(c1)C(=O)c1cccc(O)c1C2=O	inactive		inactive	42.9 µM (active)	inactive	inactive	inactive	1.17	-0.187	1.5	inactive	-0.369 (inactive)	-0.852	-0.959	
CO[C@H]1C[C@@H]2CC[C@@H](C)[C@@](O)(O2)C(=O)C(=O)N2CCCC[C@@H]2C(=O)O[C@H]([C@H](C)C[C@@H]2CC[C@H](OC(=O)C(C)(CO)CO)[C@H](OC)C2)CC(=O)[C@H](C)C=C(C)[C@@H](O)[C@@H](OC)C(=O)[C@H](C)C[C@H](C)C=CC=CC=C1C	20.9 µM (active)														
COc1ccc(-c2cc(=O)c3c(O)cc(O)cc3o2)cc1O	4.18 µM (active)	8.33 µM (active)	6.62 µM (active)	inactive	inactive	26.4 µM (active)	inactive				3.32 µM (active)				
CO[C@H]1C(=O)[C@]2(C)[C@@H](OC)C[C@H]3OC[C@@]3(OC(C)=O)[C@H]2[C@H](OC(=O)c2ccccc2)[C@]2(O)C[C@H](OC(=O)[C@H](O)[C@@H](NC(=O)OC(C)(C)C)c3ccccc3)C(C)=C1C2(C)C	0.001 µM (active)	inactive	inactive	inactive	inactive	inactive	inactive				0.0012 µM (active)		-2.35	-2.45	0.0078 µM (active)
CC(C)C(=O)Nc1ncc(-c2cc(C(F)F)nn2-c2c(Cl)cccc2Cl)s1	18.7 µM (active)	20.9 µM (active)	23.5 µM (active)			11.8 µM (active)	11.8 µM (active)					-0.482 (inactive)	0.209	0.42	
